PubChem BioAssay (NCATS)
Inconclusive results are not listed. Entries that show only a call come without a potency. The source made the active and inactive calls. The call rests on the fitted dose curve; in most records, active means well fitted inhibition curve with a large enough effect; inconclusive means small, poorly fitted or top-dose-only effect; inactive means flat fitted curve, though single readings scatter.

system: SC27B; test: qHTS profiling for inhibitors of Plasmodium falciparum proliferation (AID 504749); further: nearly all actives have a fitted effect of over 60% in size; conditions: P. falciparum in erythrocytes, SYBR Green DNA, 72 h; series mostly up to 28.7 µM
Procedure, shortened: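 SYBR Green fluorescence (ex 485 nm, em 535 nm) reports parasite DNA after 72 h compound exposure of infected red cells at 0.3% parasitemia, 2.5% hematocrit; signal normalized to 0.29 uM artemisinin and vehicle wells.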
Potency means the concentration at half of the fitted maximal effect.

| SMILES | Potency |
| --- | --- |
| CCC(CC)(CC(=O)Nc1cccc(/C=C/c2nc(C3CCC3)cs2)c1)C(=O)O | inactive |
| COc1cc(O)c(C(=O)c2ccccc2)cc1S(=O)(=O)O | inactive |
| C#C[C@]1(OC(C)=O)CC[C@H]2[C@@H]3CCC4=C/C(=N/O)CC[C@@H]4[C@H]3CC[C@@]21CC | inactive |
| CN1CCC(OC(c2ccccc2)c2ccccc2)CC1 | inactive |
| Cc1cccc(C)c1NC(=O)CN1CCCCCC1 | inactive |
| CCOC(=O)Nc1ccc2c(c1)N(C(=O)CCN1CCOCC1)c1ccccc1S2 | inactive |
| Cc1cc2c(OCC(CNC(C)(C)C)OC(=O)c3ccccc3)cccc2[nH]1 (configuration not stated) | inactive |
| CCc1ccc(C(=O)C(C)CN2CCCCC2)cc1 (configuration not stated) | inactive |
| CCC(C(=O)OCCOCCN(CC)CC)c1ccccc1 (configuration not stated) | inactive |
| CC(=O)NCCCCCC(=O)O | inactive |
| O=C(NC1CCN(CCc2c[nH]c3ccccc23)CC1)c1ccccc1 | inactive |
| CCOc1ccccc1OCCN[C@H](C)Cc1ccc(OC)c(S(N)(=O)=O)c1 | inactive |
| CCN(CC)CCOC(=O)C1(c2ccccc2)CCCC1 | inactive |
| NC(=O)C1(N2CCCCC2)CCN(CCCC(=O)c2ccc(F)cc2)CC1 | inactive |
| Cc1ncc(CO)c(C=O)c1O | inactive |
| CC(=O)O[C@H]1C[C@@H]2CC[C@@H]3[C@H](CC[C@@]4(C)[C@H]3C[C@H]([N+]3(C)CCCCC3)[C@@H]4OC(C)=O)[C@@]2(C)C[C@@H]1N1CCCCC1 | inactive |
| CC[N+](C)(CC)CCOC(=O)C(O)(c1ccccc1)C1CCCCC1 (configuration not stated) | inactive |
| CO[C@]12C[C@@H](COC(=O)c3cncc(Br)c3)CN(C)[C@@H]1Cc1cn(C)c3cccc2c13 | inactive |
| CCNC(=O)NCc1cccc(Cl)c1 | inactive |
| Cc1ccc2c(Br)cc(Br)c(O)c2n1 | 11.2 µM (active) |
| O=[N+]([O-])c1cccc(S(=O)(=O)NCCNS(=O)(=O)c2cccc([N+](=O)[O-])c2)c1 | inactive |
| CC(C)[N+](C)(C)CC(O)COc1cccc2ccccc12 (configuration not stated) | inactive |
| C[N+]1(C)CCC(=C(c2ccccc2)c2ccccc2)CC1 | inactive |
| NCc1ccccc1Sc1ccccc1CO | inactive |
| OC[C@H]1O[C@@H]2O[C@H]3[C@H](O)[C@@H](O)[C@@H](O[C@H]4[C@H](O)[C@@H](O)[C@@H](O[C@H]5[C@H](O)[C@@H](O)[C@@H](O[C@H]6[C@H](O)[C@@H](O)[C@@H](O[C@H]7[C@H](O)[C@@H](O)[C@@H](O[C@H]8[C@H](O)[C@@H](O)[C@@H](O[C@H]1[C@H](O)[C@H]2O)O[C@@H]8CO)O[C@@H]7CO)O[C@@H]6CO)O[C@@H]5CO)O[C@@H]4CO)O[C@@H]3CO | inactive |
| CC(C)=CCOc1ccc(/C=C/C(=O)c2ccc(OCC=C(C)C)cc2OCC(=O)O)cc1 | inactive |
| CC(=O)O[C@]1(C(C)=O)CC[C@H]2[C@@H]3C=C(Cl)C4=CC(=O)CC[C@]4(C)[C@H]3CC[C@@]21C | 8.91 µM (active) |
